Source: PubChem BioAssay
D2 ag-1: Beta-Arrestin HTS for Positive Allosteric Modulators of the Human D2 Dopamine Receptor: Agonists. D(2) dopamine receptor (Homo sapiens), P14416. DiscoveRx PathHunter D2 beta-arrestin, luminescence, 90 min; 100% = 57 uM dopamine signal. activation, % (no concentration beside the values). hit rate 0.084% among 360,000. AID 624465, 2012; in the data active = activation above about 40%; inconclusive = between about 15% and that limit
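Agonist mode: compounds alone added to overnight-plated D2 PathHunter cells for 90 min at 37 C, with 57 uM final dopamine (EC100) defining full response. Beta-arrestin recruitment detected by chemiluminescent reagent, read after 1 h at ambient temperature.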
D2 PAM-1: Beta-Arrestin HTS for Positive Allosteric Modulators of the Human D2 Dopamine Receptor: Potentiators | D(2) dopamine receptor (Homo sapiens), P14416 | DiscoveRx D2 beta-arrestin cells, luminescence, 90 min; 100% = 57 uM dopamine signal | potentiation, % (test concentration not listed) | hit rate 0.23% among 360,000 | AID 624464, 2012; in the data active = potentiation above about 50%; inconclusive = mostly about 30% to 49%
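PathHunter beta-arrestin assay in DiscoveRx D2 cells. Compounds were added with an EC20 of dopamine (50 nM final) for 90 min at 37 deg C. Luminescence was read 1 h after detection reagent, with 57 uM dopamine as the EC100 control.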
D2 PAM-2: HTS Assay for Positive Allosteric Modulators of the Human D2 Dopamine Receptor: Primary Screen for Potentiators; hit rate 0.34% among 340,000; potentiation, % at 10 µM; HEK293 T-REx D2, calcium flux, EC20 dopamine potentiation; D(2) dopamine receptor (Homo sapiens), P14416;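 active = potentiation over 3 SD above the plate norm, cut at about 30% in these data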; also: 0% is about no effect
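Cells plated with tetracycline inducer and held overnight at 30 C; calcium dye loaded 30–90 min at room temperature; baseline taken, compound added and read 180 s; EC20 dopamine then added and read 180 s.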
D2 ag-2: HTS Assay for Allosteric Agonists of the Human D2 Dopamine Receptor: Primary Screen for Agonists; D(2) dopamine receptor (Homo sapiens), P14416; HEK293 T-REx D2 cells, calcium flux agonist mode; activation, % at 2 µM; hit rate 0.53% among 340,000; AID 485358, 2010;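 active = activation over 3 SD above normal in the single-dose calcium agonist read, cut at about 30% in these data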; also: 0% is about no effect
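Agonism scored from kinetic calcium signal (1 read/sec, 180 s) following compound pin transfer, after a 10 s baseline. Cells: HEK293 Trex line expressing inducible D2 receptor coupled to calcium, dye-loaded after overnight culture at 30 C.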
D2 antagonist: HTS Assay for Allosteric Antagonists of the Human D2 Dopamine Receptor: Primary Screen for Antagonists; D(2) dopamine receptor (Homo sapiens), P14416; HEK293 TREx D2 cells, calcium flux, dopamine EC80; inhibition, % at 10 µM; hit rate 2% among 340,000; in the data active = inhibition above about 30%; inactive = below that, where a call was filed; also: 0% is about no effect
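Antagonism is scored as inhibition of an EC80 dopamine-evoked calcium signal in a force-coupled, tetracycline-inducible HEK293 T-REx D2 line, with compound present 180 s before agonist.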
D3 ag: qHTS of D3 Dopamine Receptor Agonist: D3 Dopamine Receptor B-arrestin Agonist Confirmatory Assay; Potency, µM (top dose mostly 76.9 µM), for the others: top-dose activation, hits mostly activators; hit rate 4% among 2,300; AID 720506, 2013; shares compounds with D2 ag-2; DiscoveRx D3 beta-arrestin cells, luminescence, 90 min;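 also: potency is read from the fitted curve at half-maximal effect; 100% = dopamine control response; nearly all actives have a fitted effect of over 70% in size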
Target sequence (P35462 whole entry, looked up): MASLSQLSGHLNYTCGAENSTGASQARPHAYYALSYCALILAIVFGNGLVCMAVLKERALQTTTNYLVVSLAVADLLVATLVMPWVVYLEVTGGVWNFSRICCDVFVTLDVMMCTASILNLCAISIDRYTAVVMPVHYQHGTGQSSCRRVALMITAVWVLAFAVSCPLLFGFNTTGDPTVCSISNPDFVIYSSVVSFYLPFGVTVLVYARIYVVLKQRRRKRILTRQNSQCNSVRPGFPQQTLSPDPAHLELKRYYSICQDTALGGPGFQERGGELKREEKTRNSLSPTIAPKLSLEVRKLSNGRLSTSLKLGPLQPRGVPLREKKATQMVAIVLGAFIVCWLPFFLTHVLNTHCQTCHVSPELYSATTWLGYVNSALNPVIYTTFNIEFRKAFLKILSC
D2 ag-3: qHTS of D3 Dopamine Receptor Agonist: D2 Dopamine Receptor B-arrestin Agonist Counterscreen; shares compounds with D2 ag-2; DiscoveRx PathHunter D2 beta-arrestin, luminescence, 90 min; response scale: percent relative to full dopamine signal; Potency, µM (highest dose often 76.9 µM), inactives show at the top dose activation, hits mostly activators; hit rate 5.9% among 2,300; AID 720507, 2013; also: potency is read from the fitted curve at half-maximal effect; % of control where 0% means no effect; nearly all actives have a fitted effect of over 70% in size
Active calls of the source: *. Only some compounds are listed: those with a hit (about 2.4% of all), similar ones and a draw of the others. Unless noted, calls follow the shape of the dose curve; as a rule, active = well fitted activation curve with a large enough effect; inconclusive = small, poorly fitted or top-dose-only effect; inactive = flat fitted curve, though single readings scatter.

How did CCOC(=O)N1CCC(N2CCCC(C(=O)c3ccccc3OC)C2)CC1 (stereo unspecified) do in these assays?
D2 ag-1: inconclusive; D2 PAM-1: 10; D2 PAM-2: -15; D2 ag-2: 74*; D2 antagonist: 70*; D3 ag: -2%; D2 ag-3: inconclusive

What do the screens show for `O=C(Nc1ccc(NC(=O)C2CC2)cn1)c1ccccc1Cl`?
D2 ag-1: -2; D2 PAM-1: 2; D2 PAM-2: 9; D2 ag-2: 0; D2 antagonist: 23

Results for Cc1ccc(Cl)cc1N1CCN(CCCNc2ncnc3onc(-c4ccc(Cl)cc4)c23)CC1 ?
D2 PAM-2: -14; D2 ag-2: 0

Results for COc1cc(C(CCN2CCN(c3ccccc3)CC2)c2c(OC)cc(OC)c3c(C)cc(=O)oc23)cc(OC)c1OC (stereo unspecified) ?
D2 ag-1: 0; D2 PAM-1: -27; D2 PAM-2: -15; D2 ag-2: 25; D2 antagonist: 12; D3 ag: -22%; D2 ag-3: -5%

Results for c1ccc(-c2cc3nc(NCc4cccs4)nc(NCc4ccc5occc5c4)c3s2)cc1 ?
D2 ag-1: -6; D2 PAM-1: -8

How did N#CCC(=O)Nc1ccc(C(=O)NNC(=O)CCN2CCN(c3ccccc3)CC2)cc1 do in these assays?
D2 ag-1: inconclusive; D2 PAM-1: -1; D3 ag: inconclusive; D2 ag-3: inconclusive

How did O=[N+]([O-])c1ccc(OCC(O)CN2CCN(c3ccccc3F)CC2)cc1 (stereo unspecified) do in these assays?
D2 ag-1: inconclusive; D2 PAM-1: -15; D2 PAM-2: -26; D2 ag-2: 79*; D2 antagonist: 91*; D3 ag: inconclusive; D2 ag-3: inconclusive

How did O=S(=O)(c1ccc(OCC(O)CN2CCN(c3ccccc3)CC2)cc1)N1CCOCC1 (stereo unspecified) do in these assays?
D2 ag-1: 44*; D2 PAM-1: 13; D2 PAM-2: -23; D2 ag-2: 85*; D2 antagonist: 96*; D3 ag: inconclusive; D2 ag-3: 7.1µM*

What do the screens show for `CCOc1ccc(-c2cc(C(=O)NCCCOC)c3c(-c4ccc(CC)cc4)[nH]nc3n2)cc1`?
D2 PAM-2: 4; D2 ag-2: 0

Results for Cc1ccc(-c2cc(C(=O)NCc3ccccc3)c3c(-c4ccc(C)cc4)[nH]nc3n2)cc1 ?
D2 ag-2: 1

What do the screens show for `CC1(C(=O)NC2CCN(Cc3ccccc3)CC2)CCN1Cc1cc2ccccc2o1` (stereo unspecified)?
D2 ag-1: -3; D2 PAM-1: -15

How did CC(C)N(C(=O)Nc1ccc2nsnc2c1)C(C)C do in these assays?
D2 ag-1: 6; D2 PAM-1: 5; D2 PAM-2: -1; D2 ag-2: 53*; D2 antagonist: -1; D3 ag: inconclusive; D2 ag-3: 19%

Results for CC1CCC(Nc2nc3c(-c4cccc(C(F)(F)F)c4)nnn3c3ccccc23)CC1 (stereo unspecified) ?
D2 PAM-2: 21

Results for Nc1ncnc2c1ncn2C1OC(C(=O)NC2CC2)C(O)C1O (stereo unspecified) ?
D2 ag-1: 1; D2 PAM-1: -5; D2 PAM-2: 20; D2 ag-2: 0; D2 antagonist: 6; D3 ag: 2%; D2 ag-3: -7%

What do the screens show for `CCCCN(CCCC)C1=C(C(=O)c2ccccc2)N(C)S(=O)(=O)c2ccccc21`?
D2 PAM-2: 9; D2 ag-2: -1

What do the screens show for `CCC(=O)Oc1ccc(C(=O)Nc2ccc3c(c2)OCO3)cc1`?
D2 ag-1: 6; D2 PAM-1: -6; D2 PAM-2: 2; D2 ag-2: -1; D2 antagonist: 17; D3 ag: 2%; D2 ag-3: 1%

Results for C[C@]12CCC(O)CC1CCC1C2CC[C@]2(C)C(c3cc(C(F)(F)F)n[nH]3)CCC12 (stereo partly specified) ?
D2 ag-1: -3; D2 PAM-1: 5; D2 PAM-2: 11; D2 ag-2: 16; D2 antagonist: 44*; D3 ag: inconclusive; D2 ag-3: inconclusive

How did CCOC(=O)N1CCC(Nc2c(NCCN3CCN(c4ccccc4F)CC3)c(=O)c2=O)CC1 do in these assays?
D2 ag-1: 2; D2 PAM-1: -11; D2 PAM-2: -9; D2 ag-2: 43*; D2 antagonist: 24; D3 ag: inconclusive; D2 ag-3: 3%

Results for COc1cc(CNc2ccc3[nH]c(=O)[nH]c3c2)cc(Br)c1OCC(=O)NC(C)(C)C ?
D2 ag-1: 2; D2 PAM-1: 6; D2 PAM-2: 5; D2 ag-2: -2; D2 antagonist: 0

How did CCCCOc1ccc(C2C(=O)N(C3CCCCC3)CC(=O)N2CCCC)cc1 (stereo unspecified) do in these assays?
D2 PAM-2: -5; D2 ag-2: 1

What do the screens show for `Cc1ccc(CN2CCN(CCCc3ccccc3)CC2CCO)cc1` (stereo unspecified)?
D2 ag-1: -1; D2 PAM-1: -23; D2 PAM-2: -30; D2 ag-2: 53*; D2 antagonist: 49*; D3 ag: -2%; D2 ag-3: 3%

How did O=C(c1cccs1)N1CCC(N2CCN(c3ccccc3)CC2)CC1 do in these assays?
D2 ag-1: inconclusive; D2 PAM-1: 1; D2 PAM-2: -25; D2 ag-2: 85*; D2 antagonist: 54*; D3 ag: 7.1µM*; D2 ag-3: inconclusive

How did CC(=O)CC(C)(C)Nc1nc2ccc([N+](=O)[O-])cc2o1 do in these assays?
D2 ag-1: -2; D2 PAM-1: -6; D2 PAM-2: 2; D2 ag-2: 0; D2 antagonist: 39*; D3 ag: -8%; D2 ag-3: -2%

How did O=C(O)CCn1cc(-c2ccc(F)cc2)nc1-c1ccncc1 do in these assays?
D2 ag-1: -1; D2 PAM-1: -7; D3 ag: -13%; D2 ag-3: -5%

How did O=c1[nH]c(C2CCCN(S(=O)(=O)c3ccc(F)cc3)C2)nc2c1nnn2Cc1ccc(F)cc1 (stereo unspecified) do in these assays?
D2 ag-1: 0; D2 PAM-1: -3; D2 PAM-2: -5; D2 ag-2: 1; D2 antagonist: 68*; D3 ag: 4%; D2 ag-3: -3%

What do the screens show for `Cc1ccccc1CSc1nnnn1-c1ccc(C(N)=O)cc1`?
D2 ag-1: 0; D2 PAM-1: -2; D2 PAM-2: -2; D2 ag-2: -1; D2 antagonist: 11
